Measurements reported in PubChem BioAssay (EPA / NIEHS).
Inconclusive results are not listed. The source holds several records for some structures; these can differ, active in one and inactive in another. Calls of active or inactive are those of the source. Rule for the calls, unless noted: active = hit-call score of the fitted dose curve at least 0.9, where 1 is the maximum; inactive = score below 0.9.

Key:
[1] = CCTE_Shafer_MEA_dev_LDH: CCTE's Lactate Dehydrogenase Assay for Cytotoxicity in the Neural Network Formation Assay, Shafer Lab (AID 2284068; active = hit-call score of the fitted dose curve at least 0.9, where 1 is the maximum;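 note: exposure for twelve days from plating with re-dosing on DIV 5 and 9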)
Outline: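 Primary rat cortical neurons were cultured on PEI-coated MEA plates and exposed from plating through day 12, with compound renewed at medium changes on DIV 5 and 9. LDH activity was read spectrophotometrically; loss of signal versus DMSO indicates reduced viability.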

[2] = CCTE_Shafer_MEA_dev_AB: CCTE's Alamar Blue Assay for Cytotoxicity in the Neural Network Formation Assay, Shafer Lab (AID 2284083; active = hit-call score of the fitted dose curve at least 0.9, where 1 is the maximum;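 note: resazurin reduction fluorescence as viability of cultured neurons; twelve days of exposure from plating with re-dosing on DIV 5 and 9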)
Outline: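 Resazurin fluorescence, relative to DMSO, gauges viability after twelve days of exposure that began at plating of rat cortical neurons (1.5 x 10^5 cells/well, 48-well MEA); treatment renewed with full medium exchange on DIV 5 and 9.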

[3] = CCTE_Shafer_MEA_dev_mutual_information_norm: CCTE's Neural Network Formation Assay for Mutual Information Normalization, Shafer Lab (AID 2284091);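 for AC50: mutual information between electrodes summarised as area under curve across four recording days; potency is for a decrease in mutual information relative to DMSO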
Outline: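 Neurons from rat cortex were seeded at 1.5 x 10^5 cells/well onto PEI-coated MEAs in a laminin drop, then exposed to compound from day 0 for twelve days. Network recordings on four days gave mutual information, summarised by AUC relative to DMSO.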

[4] = CCTE_Shafer_MEA_dev_correlation_coefficient_mean: CCTE's Neural Network Formation Assay for Mean Correlation Coefficient, Shafer Lab (AID 2284093);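 for AC50: well mean pairwise spike train correlation integrated as AUC over recording days 5 to 12; potency fitted for loss of correlation relative to DMSO vehicle wells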
Outline: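 Primary rat cortical neurons on PEI-coated 48-well MEA plates (16 electrodes/well) were exposed from plating day 0 through DIV12, with compound renewed at DIV5 and 9. Pairwise spike correlations were averaged per well; trapezoidal AUC across DIV5, 7, 9, 12.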

[5] = CCTE_Shafer_MEA_acute_AB: CCTE's Alamar Blue Assay for Cytotoxicity in the Neural Acute Assay, Shafer Lab (AID 2284069; active = hit-call score of the fitted dose curve at least 0.9, where 1 is the maximum;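 note: active compounds lower the viability signal compared with DMSO wells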)
Outline: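 Resazurin reduction (CellTiter Blue, 1:6 in fresh medium) read at ex 544/em 590 nm marks viability loss relative to DMSO. Cells: primary rat cortical neuron networks on microelectrode arrays, treated after baseline recording at 13 or 15 days in vitro.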

DIO3 (gene 1735) = test: CCTE_GLTED_hDIO3: CCTE's human Deiodinase 3 (DIO3) Inhibition Assay, Great Lakes Toxicology and Ecology Division (GLTED) Lab (AID 2284055; active = hit-call score of the fitted dose curve at least 0.9, where 1 is the maximum;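 note: potency is for inhibition seen as loss of released iodide signal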)
Outline: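 hDIO3 (adenovirus-expressed) + test chemical, 3 h incubation; free iodide quantified by Sandell-Kolthoff reaction, absorbance read-out. DMSO negative control, n=3.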

[6] = CCTE_Shafer_MEA_acute_LDH: CCTE's Lactate Dehydrogenase Assay for Cytotoxicity in the Neural Acute Assay, Shafer Lab (AID 2284086; active = hit-call score of the fitted dose curve at least 0.9, where 1 is the maximum;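 note: active means LDH release rises above DMSO vehicle level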)
Outline: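 LDH absorbance at 490 nm in medium taken right after 40-min compound exposure; rat primary cortical neuron networks on MEA plates, days post-plating 13 or 15. Increase over DMSO baseline scored as cytotoxicity.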

[7] = IUF_NPC1b_proliferation_BrdU_72hr: Leibniz Research Institute for Environmental Medicine (IUF) 72-hour Neural Progenitor Cell Bromodeoxyuridine (BrdU) Proliferation Assay (NPC1b) (AID 2284207)
Outline: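 Luminescent BrdU ELISA measured DNA synthesis during the last 16 h of a 72 h exposure of primary human neural progenitor spheres grown with EGF and FGF. Signal was fitted relative to DMSO controls.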

[8] = IUF_NPC1a_proliferation_area_72hr: Leibniz Research Institute for Environmental Medicine (IUF) 72-hour Neural Progenitor Cell Proliferation Area Assay (NPC1a) (AID 2284208)
Outline: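 Spheres of 0.3 mm are plated singly in growth-factor medium and exposed from day 0. After three days at 37C and 5% CO2, sphere area is measured by phase contrast imaging, with activity referenced to DMSO.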

[9] = IUF_NPC1_viability_72hr: Viability Assessment at 72 hours in the Leibniz Research Institute for Environmental Medicine (IUF) Neural Progenitor Cell Proliferation Assay (NPC1) (AID 2284209)
Outline: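 Alamar blue fluorescence (RFU) after 72 h exposure, normalized to DMSO baseline. hNPC spheres from GW 16-19 fetal cortex, single sphere per well in growth-factor medium; no compound renewal.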

[10] = CCTE_Mundy_HCI_Cortical_Synap_Neur_Matur_NeuriteSpotCountPerNeuriteLength: CCTE's Synaptogenesis and Neurite Maturation Assay in rat cortical cells for Neurite Spot Count per Neurite Length, Mundy Lab (AID 2284210)
Outline: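 Read-out: synaptophysin puncta counted along MAP2-stained neurites, normalised to neurite length, by automated high-content imaging. Rat cortical cells; AraC DIV 5; chemical dosing DIV 7; termination DIV 12. DMSO baseline.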

[11] = CCTE_Mundy_HCI_Cortical_NOG_NeuriteCount: CCTE's Neurite Outgrowth Assay in rat cortical cells for Neurite Count, Mundy Lab (AID 2284212);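 note: cells fixed about two days after chemical exposure began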
Outline: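 Rat cortical primary cells; compound added 2 h post-plating, 1/10 dilution of working solution. Anti-betaIII-tubulin/AF488 ICC; ArrayScan neurite count vs DMSO.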

[12] = CCTE_Mundy_HCI_Cortical_NOG_NeuriteLength: CCTE's Neurite Outgrowth Assay in rat cortical cells for Neurite Length, Mundy Lab (AID 2284213);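 for AC50: neurites imaged about 48 to 50 h after chemical exposure began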
Outline: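 First, rat primary cortical cells were plated and, 2 h later, given test chemical as a 1/10 dilution. Finally, βIII-tubulin immunostaining enabled automated imaging of neurite length.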

[13] = CCTE_Mundy_HCI_Cortical_Synap_Neur_Matur_NeuriteLength: CCTE's Synaptogenesis and Neurite Maturation Assay in rat cortical cells for Neurite Length, Mundy Lab (AID 2284214)
Outline: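 Read-out: high-content imaging of MAP2-labelled neurites, with synaptophysin and Hoechst co-stain, in rat cortical cultures fixed at DIV 12. Activity fitted in positive direction relative to DMSO baseline.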

[14] = CCTE_Mundy_HCI_Cortical_Synap_Neur_Matur_NeuriteSpotCountPerNeuron: CCTE's Synaptogenesis and Neurite Maturation Assay in rat cortical cells for Neurite Spot Count per Neuron Count, Mundy Lab (AID 2284215)
Outline: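 Rat cortical primary cultures; AraC DIV 5 to arrest glia; dosing + media change DIV 7; fixed DIV 12. Anti-MAP2/anti-synaptophysin, Hoechst nuclei; HCI puncta count per neuron, positive fitting direction vs DMSO.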

[15] = UKN5_HCS_SBAD2_cell_viability: Viability Assessment in the University of Konstanz (UKN) Leist Lab Neurite Outgrowth Assay in human iPSC-derived immature Dorsal Root Ganglia Neurons (UKN5) (AID 2284056)
Outline: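 iPSC-derived immature peripheral neurons (SBAD2) seeded on Matrigel with CHIR99021, SU5402 and DAPT, dosed 1 h later for 24 h. Viability from Hoechst H-33342 and calcein-AM live staining, high-content imaging; bidirectional fit versus DMSO.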

[16] = UKN5_HCS_SBAD2_neurite_outgrowth: University of Konstanz (UKN) Leist Lab Neurite Outgrowth Assay in human iPSC-derived immature Dorsal Root Ganglia Neurons (UKN5) (AID 2284070); details: actives raise or lower the signal
Outline: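 Cryopreserved SBAD2 peripheral neurons were seeded at 100.000 cells/cm2 in N2-S/KSR medium containing CHIR99021, SU5402 and DAPT, then exposed to compounds for 24 h. Neurite area from calcein-AM high-content imaging was fitted bidirectionally against DMSO.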

[17] = UKN2_HCS_IMR90_neural_migration: University of Konstanz (UKN) Leist Lab Neural Crest Cell Migration Assay in human induced IMR90 Pluripotent Stem Cells (UKN2) (AID 2284204); details: actives raise or lower the signal
Outline: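 Stopper-exclusion migration (cMINC), human iPSC-derived neural crest cells; N2-S + EGF/FGF; compound added 24 h post-stopper removal, 24 h exposure. Readout: calcein-AM/Hoechst 30 min, HCS fluorescence imaging; bidirectional fitting, DMSO baseline.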

[18] = UKN4_HCS_LUHMES_neurite_outgrowth: University of Konstanz (UKN) Leist Lab Neurite Outgrowth Assay in human LUHMES cells (UKN4) (AID 2284206); details: actives raise or lower the signal
Outline: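 Read-out: calcein-AM neurite area by high-content fluorescence imaging, with Hoechst H-33342 viability counterstain, after 24 h chemical exposure of day-2 differentiated LUHMES cells. Activity fitted bidirectionally against DMSO baseline.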

[19] = CCTE_Mundy_HCI_Cortical_Synap_Neur_Matur_BPCount: CCTE's Synaptogenesis and Neurite Maturation Assay in rat cortical cells for Branch Point Count, Mundy Lab (AID 2284211)
Outline: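 In this multiplexed morphology assay, cortical cells from rat receive chemicals at DIV 7 and are fixed at DIV 12, then immunostained and imaged; branch points are counted, with DMSO as baseline.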

Measured: AC50

O=C(CC(=O)C(F)(F)C(F)(F)C(F)(F)F)c1cccs1
active: [1] 8.63 µM | [2] 9.02 µM | [4] 7.75 µM
inactive: [3]

CCC(C)c1ccccc1O (stereo not drawn)
inactive: [5]

CCCCCCCCCC=CCC1CC(=O)OC1=O (stereo not drawn)
active: DIO3 (gene 1735) 27.2 µM

O=CC(F)(F)C(F)(F)C(F)(F)F
inactive: [2] | [3] | [4]

CCCCCCCCCCCCOC(=O)c1cc(O)c(O)c(O)c1
active: DIO3 (gene 1735) 6.66 µM

Oc1ccc(Cc2ccccc2O)cc1
inactive: [5] | [6]

Cc1cc(Cc2cc(C)cc(C(C)(C)C)c2O)c(O)c(C(C)(C)C)c1
active: DIO3 (gene 1735) 14.2 µM

O=C1NS(=O)(=O)c2ccccc21
inactive: [1] | [6] | [3] | [4] | [7] | [8] | [9] | [10] | [11] | [12] | [13] | [14]

CCCCCCCCCCCCOS(=O)(=O)O
active: DIO3 (gene 1735) 99.6 µM

Nc1ccn([C@@H]2O[C@H](CO)[C@@H](O)C2O)c(=O)n1 (stereo partly drawn)
inactive: [15] | [17] | [18] | [10]
active: [1] 1 µM | [16] 0.611 µM | [2] 0.969 µM | [3] 0.0744 µM | [4] 0.0919 µM | [12] 5.88 µM | [13] 17.1 µM | [14] 15.9 µM

CN(CCO)S(=O)(=O)C(F)(F)C(F)(F)C(F)(F)C(F)(F)C(F)(F)C(F)(F)C(F)(F)C(F)(F)F
inactive: [3] | [4]

O=C(CCCN1CCC(O)(c2ccc(Cl)cc2)CC1)c1ccc(F)cc1
active: [15] 55.6 µM | [1] 7.35 µM | [16] 20.2 µM | [3] 0.163 µM | [4] 1.74 µM | [18] 13.1 µM | [10] 50 µM | [12] 6.16 µM | [13] 21.2 µM | [14] 17.8 µM
inactive: [2] | [6] | [17] | [7] | [8] | [9]

NC(C(F)(F)F)C(F)(F)F
inactive: [2] | [3] | [4]

CC(=O)Nc1ccc(O)cc1
inactive: [1] | [5] | [2] | [6] | [3] | [4] | [7] | [8] | [9] | [10] | [12] | [13] | [14]

OCC(CO)(CBr)CBr
inactive: [5] | [6]

CN(C)CCOC(c1ccccc1)c1ccccc1
inactive: [5] | [2] | [6] | [3]
active: [4] 15.5 µM

CCCCc1oc2ccccc2c1C(=O)c1cc(I)c(OCCN(CC)CC)c(I)c1
inactive: [5] | [6]

Oc1c(Cl)cc(Cl)cc1Sc1cc(Cl)cc(Cl)c1O
inactive: [5] | [6]

N=C(N)c1ccc(OCCCCCOc2ccc(C(=N)N)cc2)cc1
inactive: [5] | [6]

O=CC(F)(F)C(F)(F)C(F)(F)C(F)F
inactive: [3] | [4]

O=C(O)CCC(F)(F)C(F)(F)C(F)(F)C(F)(F)C(F)(F)F
inactive: [1] | [3] | [4]

O=C(O)C(F)(F)OC(F)(F)C(F)(F)OC(F)(F)C(F)(F)OC(F)(F)C(F)(F)C(F)(F)C(F)(F)F
inactive: [1] | [2] | [3] | [4]
active: DIO3 (gene 1735) 37.1 µM

CN(Cc1cnc2nc(N)nc(N)c2n1)c1ccc(C(=O)N[C@@H](CCC(=O)O)C(=O)O)cc1
active: [1] 0.00802 µM | [2] 0.0389 µM | [3] 0.0191 µM | [4] 0.0189 µM | [19] 0.0449 µM | [13] 0.0328 µM
inactive: [10] | [11] | [12] | [14]

COC(=O)C(F)(F)C(F)(F)C(F)(F)F
inactive: [3] | [4]

NC(=NCCCCCCN=C(N)/N=C(\N)Nc1ccc(Cl)cc1)/N=C(\N)Nc1ccc(Cl)cc1
active: DIO3 (gene 1735) 2.65 µM

CCCCCCCCCCCC
inactive: [6]
active: DIO3 (gene 1735) 22.7 µM

COC(=O)C(F)(F)C(F)(F)C(F)(F)C(F)(F)C(F)(F)F
inactive: [3] | [4]

O=C(OC(=O)C(F)(F)C(F)(F)F)C(F)(F)C(F)(F)F
inactive: [2] | [3] | [4]

OCC(F)(F)C(F)(F)C(F)(F)C(F)(F)C(F)(F)C(F)(F)C(F)(F)C(F)(F)C(F)(F)C(F)(F)C(F)(F)F
active: [1] 9.45 µM | [2] 18.9 µM | [3] 4.61 µM | [4] 8.06 µM
inactive: [1] | [2] | [3] | [4]

FCOC(C(F)(F)F)C(F)(F)F
inactive: [2] | [3] | [4]

C=CC(F)(F)C(F)(F)C(F)(F)C(F)(F)F
inactive: [2] | [3] | [4]

O=P(O)(O)CCC(F)(F)C(F)(F)C(F)(F)C(F)(F)C(F)(F)C(F)(F)C(F)(F)C(F)(F)F
active: [1] 8.87 µM | [2] 8.79 µM | [3] 4.31 µM | [4] 6.27 µM
